Records with an inconclusive call do not appear. Active and inactive are the calls of the source. The calls were made as follows: active = hit-call score of the fitted dose curve at least 0.9, where 1 is the maximum; inconclusive = response in the unintended direction; inactive = score below 0.9.
Key:
[1] = biological target: human Vascular Endothelial Growth Factor Receptor 3 (VEGFR3), FLT4 (gene 2324) (UniProt P35916); test: NVS_ENZ_hVEGFR3: NovaScreen (NVS) Enzymatic Assay for human Vascular Endothelial Growth Factor Receptor 3 (VEGFR3) (AID 2283229)
Chain of human Vascular Endothelial Growth Factor Receptor 3 (VEGFR3), FLT4 (gene 2324) (P35916 whole entry, looked up): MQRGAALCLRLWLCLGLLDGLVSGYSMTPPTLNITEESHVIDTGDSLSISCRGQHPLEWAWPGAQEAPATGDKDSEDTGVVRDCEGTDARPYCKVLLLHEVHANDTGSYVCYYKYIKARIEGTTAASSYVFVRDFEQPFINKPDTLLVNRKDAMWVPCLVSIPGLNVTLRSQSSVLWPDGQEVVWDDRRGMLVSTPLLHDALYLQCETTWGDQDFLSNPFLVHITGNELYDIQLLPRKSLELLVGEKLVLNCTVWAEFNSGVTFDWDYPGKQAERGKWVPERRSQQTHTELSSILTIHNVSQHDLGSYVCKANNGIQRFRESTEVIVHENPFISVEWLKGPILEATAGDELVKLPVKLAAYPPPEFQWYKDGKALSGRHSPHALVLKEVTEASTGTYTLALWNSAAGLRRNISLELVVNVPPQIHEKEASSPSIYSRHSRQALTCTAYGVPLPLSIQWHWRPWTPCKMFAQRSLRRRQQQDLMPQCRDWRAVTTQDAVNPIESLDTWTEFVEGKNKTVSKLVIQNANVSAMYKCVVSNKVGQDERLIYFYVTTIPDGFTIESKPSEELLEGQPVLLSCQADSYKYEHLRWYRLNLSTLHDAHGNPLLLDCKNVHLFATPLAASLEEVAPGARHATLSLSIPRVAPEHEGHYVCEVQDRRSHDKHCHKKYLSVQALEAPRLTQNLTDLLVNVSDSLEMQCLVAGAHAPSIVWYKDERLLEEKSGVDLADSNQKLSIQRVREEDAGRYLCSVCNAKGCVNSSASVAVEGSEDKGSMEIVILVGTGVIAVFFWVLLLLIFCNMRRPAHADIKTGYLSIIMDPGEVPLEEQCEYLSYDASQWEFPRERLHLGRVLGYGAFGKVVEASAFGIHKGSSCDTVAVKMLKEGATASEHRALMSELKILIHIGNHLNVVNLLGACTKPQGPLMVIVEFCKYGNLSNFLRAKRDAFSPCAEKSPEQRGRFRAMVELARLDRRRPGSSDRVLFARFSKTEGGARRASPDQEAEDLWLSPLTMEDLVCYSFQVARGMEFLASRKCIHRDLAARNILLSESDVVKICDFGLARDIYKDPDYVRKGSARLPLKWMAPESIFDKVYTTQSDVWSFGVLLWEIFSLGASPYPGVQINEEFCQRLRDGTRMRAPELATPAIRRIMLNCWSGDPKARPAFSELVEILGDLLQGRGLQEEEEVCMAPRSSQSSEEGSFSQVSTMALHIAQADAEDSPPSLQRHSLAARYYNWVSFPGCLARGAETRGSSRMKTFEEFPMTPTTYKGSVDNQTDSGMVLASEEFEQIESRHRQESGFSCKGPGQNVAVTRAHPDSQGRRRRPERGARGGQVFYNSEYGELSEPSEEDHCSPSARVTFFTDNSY
Summary of the method: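 Chemicals first run in duplicate at 25 uM, with actives re-tested in concentration series to a top of 50 uM. Recombinant VEGFR3 activity measured after 1 h via fluorescence with mobility-shift product separation; inhibition fitted relative to DMSO.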

[2] = biological target: rat Acetylcholinesterase (AChE), Ache (gene 83817) (UniProt P37136); test: NVS_ENZ_rAChE: NovaScreen (NVS) Enzymatic Assay for rat Acetylcholinesterase (AChE) (AID 2283233)
Procedure: NVS_ENZ_rAChE is a biochemical, single-readout assay that uses extracted gene-proteins from Rat brain membranes in a tissue-based cell-free assay. Measurements were taken 0.33 hour after chemical dosing in a 96-well plate.NVS_ENZ_rAChE is one of one assay component(s) measured or calculated from the NVS_ENZ_rAChE assay. It is designed to make measurements of enzyme activity, a form of enzyme reporter, as detected with absorbance signals by Colorimetric technology.Data from the assay component NVS_ENZ_rAChE was analyzed into 1 assay endpoint. This assay endpoint, NVS_ENZ_rAChE, was analyzed in the positive analysis fitting direction relative to DMSO as the negative control and baseline of activity. Using a type of enzyme reporter, loss-of-signal activity can be used to understand changes in the enzymatic activity as they relate to the gene Ache. Furthermore, this assay endpoint can be referred to as a primary readout, because this assay has produced multiple assay endpoints where this one serves a enzymatic activity function. To generalize the intended target to other relatable targets, this assay endpoint is annotated to the esterase intended target family, where the subfamily is acetylcholinesterase.
Binding assays used specific radioligands (tritiated, iodinated) with non-radioactive competitive displacement ligands in agonist or antagonist protocols (as indicated) and various reference compounds and inhibitors to titrate specific binding to receptors and transporters. Most enzyme assays (CYPs, kinases, phosphatases, proteases, HDACs) used recombinant protein and specific substrates (fluorescence mostly, some colorimetric and radioactive) and inhibitors, followed by a biochemical separation of substrate and product. All assays for the biochemical HTS were initially run in duplicate at a single concentration (10 uM for CYP450 assays and 25 uM for all others). Assay-chemical combinations meeting a pre-defined threshold (e.g., 30% inhibition and other criteria defined below) were then run in singleton concentration-response format with maximum concentration of 20 uM for CYPs and 50 uM for all others. Each assay was run with positive and negative controls, and concurrent controls on every plate. The follow-up (secondary) screen tested active chemical-pairs in concentration series, as well as a few additional assays not tested in the primary screen, some selected negative inactives, and several cases re-run in the concentration series for confirmatory purposes.

[3] = biological target: rat Constitutive Nitric Oxide Synthase (CNOS), Nos1 (gene 24598) (UniProt P29476); test: NVS_ENZ_rCNOS: NovaScreen (NVS) Enzymatic Assay for rat Constitutive Nitric Oxide Synthase (CNOS) (AID 2283236)
Chain of rat Constitutive Nitric Oxide Synthase (CNOS), Nos1 (gene 24598) (P29476 whole entry, looked up): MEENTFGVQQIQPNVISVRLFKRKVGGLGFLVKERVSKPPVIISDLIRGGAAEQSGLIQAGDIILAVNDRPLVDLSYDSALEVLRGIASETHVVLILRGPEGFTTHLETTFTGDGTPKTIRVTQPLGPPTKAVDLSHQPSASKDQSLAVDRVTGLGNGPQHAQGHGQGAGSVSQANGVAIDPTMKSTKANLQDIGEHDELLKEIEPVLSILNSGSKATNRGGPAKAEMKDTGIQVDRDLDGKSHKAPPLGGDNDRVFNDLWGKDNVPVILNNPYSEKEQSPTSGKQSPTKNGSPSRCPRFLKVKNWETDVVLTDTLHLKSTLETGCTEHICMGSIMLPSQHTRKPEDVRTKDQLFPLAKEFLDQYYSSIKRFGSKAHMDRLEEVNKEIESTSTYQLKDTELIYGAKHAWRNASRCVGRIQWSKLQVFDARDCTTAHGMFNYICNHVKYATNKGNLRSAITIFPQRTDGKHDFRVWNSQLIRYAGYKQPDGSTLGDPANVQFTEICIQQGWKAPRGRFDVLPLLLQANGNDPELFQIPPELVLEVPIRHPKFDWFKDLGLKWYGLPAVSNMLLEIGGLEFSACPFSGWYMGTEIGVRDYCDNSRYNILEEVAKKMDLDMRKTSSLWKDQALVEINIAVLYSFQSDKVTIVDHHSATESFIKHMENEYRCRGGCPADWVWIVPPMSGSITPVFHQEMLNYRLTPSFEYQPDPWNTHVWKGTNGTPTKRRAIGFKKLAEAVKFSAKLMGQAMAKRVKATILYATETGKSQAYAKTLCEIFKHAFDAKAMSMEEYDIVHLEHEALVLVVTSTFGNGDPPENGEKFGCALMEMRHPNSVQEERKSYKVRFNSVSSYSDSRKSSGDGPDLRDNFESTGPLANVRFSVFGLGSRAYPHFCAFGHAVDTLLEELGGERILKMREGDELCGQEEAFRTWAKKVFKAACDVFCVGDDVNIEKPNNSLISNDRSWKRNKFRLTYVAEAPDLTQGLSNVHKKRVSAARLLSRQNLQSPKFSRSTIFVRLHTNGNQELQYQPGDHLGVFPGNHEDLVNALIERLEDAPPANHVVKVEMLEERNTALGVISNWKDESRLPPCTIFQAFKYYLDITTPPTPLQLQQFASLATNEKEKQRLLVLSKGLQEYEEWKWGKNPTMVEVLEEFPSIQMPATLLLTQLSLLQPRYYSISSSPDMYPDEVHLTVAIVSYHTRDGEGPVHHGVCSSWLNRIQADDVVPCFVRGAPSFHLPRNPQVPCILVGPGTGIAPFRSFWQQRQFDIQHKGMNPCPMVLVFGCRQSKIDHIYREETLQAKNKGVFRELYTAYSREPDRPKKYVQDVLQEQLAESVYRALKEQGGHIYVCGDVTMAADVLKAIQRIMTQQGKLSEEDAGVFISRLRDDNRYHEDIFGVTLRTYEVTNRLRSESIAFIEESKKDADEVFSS
Summary of the method: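 Single 25 uM duplicate screen, then concentration series to 50 uM for chemicals meeting threshold. Rat brain membrane-derived CNOS activity detected radiometrically by filtration and scintillation counting, 1 h after compound addition; DMSO as baseline.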

[4] = biological target: rat Monoamine Oxidase, MAO-B, Central (MAOBC), Maob (gene 25750) (UniProt P19643); test: NVS_ENZ_rMAOBC: NovaScreen (NVS) Enzymatic Assay for rat Monoamine Oxidase, MAO-B, Central (MAOBC) (AID 2283238)
Summary of the method: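 Actives from a duplicate 25 uM screen went on to singleton concentration-response with a 50 uM maximum. Enzyme source was rat brain tissue MAO-B, assayed cell-free. Radiolabelled product was counted by scintillation 1.17 h post-dose, with signal loss relative to DMSO.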

[5] = biological target: sheep Cyclooxygenase-1 (Cox1), PTGS1 (gene 443551) (UniProt P05979); test: NVS_ENZ_oCOX1: NovaScreen (NVS) Enzymatic Assay for sheep Cyclooxygenase-1 (Cox1) (AID 2283239);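 also: actives reduce cyclooxygenase activity so potencies are for inhibitors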
Chain of sheep Cyclooxygenase-1 (Cox1), PTGS1 (gene 443551) (P05979 whole entry, looked up): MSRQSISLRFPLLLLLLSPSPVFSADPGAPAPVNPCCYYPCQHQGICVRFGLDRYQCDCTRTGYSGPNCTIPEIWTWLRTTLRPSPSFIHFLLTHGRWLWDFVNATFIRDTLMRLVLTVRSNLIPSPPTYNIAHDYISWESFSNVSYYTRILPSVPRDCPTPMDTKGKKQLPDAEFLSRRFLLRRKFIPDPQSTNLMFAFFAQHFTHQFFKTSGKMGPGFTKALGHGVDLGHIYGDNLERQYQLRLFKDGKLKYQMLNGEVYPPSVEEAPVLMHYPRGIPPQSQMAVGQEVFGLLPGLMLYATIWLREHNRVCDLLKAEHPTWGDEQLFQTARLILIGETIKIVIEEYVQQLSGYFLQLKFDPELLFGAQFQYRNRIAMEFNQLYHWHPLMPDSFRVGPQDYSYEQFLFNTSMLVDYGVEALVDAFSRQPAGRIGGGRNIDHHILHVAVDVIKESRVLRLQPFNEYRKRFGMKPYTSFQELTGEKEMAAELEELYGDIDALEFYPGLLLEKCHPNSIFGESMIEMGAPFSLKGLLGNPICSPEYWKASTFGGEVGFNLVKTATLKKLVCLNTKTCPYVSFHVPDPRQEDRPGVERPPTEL
Summary of the method: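 Colorimetric enzyme readout using sheep seminal-vesicle cyclooxygenase-1, measured 0.66 h post-dosing. Single-concentration duplicates at 25 uM first, then concentration series for actives, with DMSO as baseline and plate controls.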

[6] = biological target: sheep Cyclooxygenase-2 (Cox2), PTGS2 (gene 443460) (UniProt P79208); test: NVS_ENZ_oCOX2: NovaScreen (NVS) Enzymatic Assay for sheep Cyclooxygenase-2 (Cox2) (AID 2283231)
Summary of the method: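 Ovine placental enzyme, cell-free; chemical added, 0.66 h, absorbance (colorimetric). Screen 25 uM in duplicate; ≥threshold hits titrated, top 50 uM. Inhibition = signal loss vs DMSO.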

[7] = biological target: rat Catechol-O-Methyl Transferase (COMT), Comt (gene 24267) (UniProt P22734); test: NVS_ENZ_rCOMT: NovaScreen (NVS) Enzymatic Assay for rat Catechol-O-Methyl Transferase (COMT) (AID 2283235)
Chain of rat Catechol-O-Methyl Transferase (COMT), Comt (gene 24267) (P22734 whole entry, looked up): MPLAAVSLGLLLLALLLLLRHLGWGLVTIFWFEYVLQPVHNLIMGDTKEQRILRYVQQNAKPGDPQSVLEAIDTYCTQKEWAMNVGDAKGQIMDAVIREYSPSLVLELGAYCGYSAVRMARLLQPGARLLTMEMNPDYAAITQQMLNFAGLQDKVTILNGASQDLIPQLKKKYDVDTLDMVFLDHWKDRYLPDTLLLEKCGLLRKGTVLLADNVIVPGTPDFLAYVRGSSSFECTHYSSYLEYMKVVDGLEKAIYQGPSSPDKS
Summary of the method: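 Rat dorsal striatum extract served as COMT source; product quantified by HPLC/spectrophotometry, read at 0 h after dosing. Primary single-concentration screen at 25 uM, followed by concentration series to a 50 uM maximum.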

[8] = biological target: rat Adenylate Cyclase, Forskolin Stimulated, Adcy5 (gene 64532) (UniProt Q04400); test: NVS_ENZ_rACFSKBinding: NovaScreen (NVS) Enzymatic Assay for rat Adenylate Cyclase, Forskolin Stimulated (AID 2283232)
Chain of rat Adenylate Cyclase, Forskolin Stimulated, Adcy5 (gene 64532) (Q04400 whole entry, looked up): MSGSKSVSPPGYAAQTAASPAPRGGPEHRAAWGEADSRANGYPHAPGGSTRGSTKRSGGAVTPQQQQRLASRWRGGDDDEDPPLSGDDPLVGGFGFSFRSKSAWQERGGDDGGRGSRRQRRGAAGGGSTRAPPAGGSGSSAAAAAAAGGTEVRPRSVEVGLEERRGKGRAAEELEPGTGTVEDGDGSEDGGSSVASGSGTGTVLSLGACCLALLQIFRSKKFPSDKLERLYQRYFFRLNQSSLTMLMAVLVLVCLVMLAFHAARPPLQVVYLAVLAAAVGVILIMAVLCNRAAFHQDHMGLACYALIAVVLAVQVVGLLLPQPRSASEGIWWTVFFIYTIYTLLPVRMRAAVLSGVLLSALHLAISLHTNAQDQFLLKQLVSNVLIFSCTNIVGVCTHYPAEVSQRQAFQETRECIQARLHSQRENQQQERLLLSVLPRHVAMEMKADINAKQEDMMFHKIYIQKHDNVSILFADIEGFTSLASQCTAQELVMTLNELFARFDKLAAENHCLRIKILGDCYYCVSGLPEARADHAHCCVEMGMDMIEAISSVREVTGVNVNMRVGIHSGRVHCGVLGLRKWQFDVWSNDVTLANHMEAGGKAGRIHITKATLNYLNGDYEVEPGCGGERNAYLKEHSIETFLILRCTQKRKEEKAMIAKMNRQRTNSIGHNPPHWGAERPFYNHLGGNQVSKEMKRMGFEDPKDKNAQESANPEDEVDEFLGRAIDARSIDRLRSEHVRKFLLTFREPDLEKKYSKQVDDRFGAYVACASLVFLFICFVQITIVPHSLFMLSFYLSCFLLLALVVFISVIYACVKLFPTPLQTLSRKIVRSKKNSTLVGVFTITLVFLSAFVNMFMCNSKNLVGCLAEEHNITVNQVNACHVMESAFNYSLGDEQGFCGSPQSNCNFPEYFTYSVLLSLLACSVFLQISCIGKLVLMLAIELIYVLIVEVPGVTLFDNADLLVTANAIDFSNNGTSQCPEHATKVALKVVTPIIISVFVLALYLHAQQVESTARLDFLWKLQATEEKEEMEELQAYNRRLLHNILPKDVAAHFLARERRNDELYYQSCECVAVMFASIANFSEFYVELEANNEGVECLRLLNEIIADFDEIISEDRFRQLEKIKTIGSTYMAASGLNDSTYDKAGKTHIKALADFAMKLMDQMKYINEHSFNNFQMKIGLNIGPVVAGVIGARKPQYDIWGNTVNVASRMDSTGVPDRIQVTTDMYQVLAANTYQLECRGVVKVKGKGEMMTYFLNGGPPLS
Summary of the method: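 Chemicals were first tested at 25 uM in duplicate, then hits run as concentration series with top concentration 50 uM. Enzyme source was rat forebrain membranes; radiometric filter read-out after 1 h, referenced to DMSO.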

[9] = tested on: rat Monoamine Oxidase, MAO-A, Peripheral (MAOAP), gene 29253; test: NVS_ENZ_rMAOAP: NovaScreen (NVS) Enzymatic Assay for rat Monoamine Oxidase, MAO-A, Peripheral (MAOAP) (AID 2283237)
Summary of the method: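 Scintillation counting tracked MAO-A activity in a cell-free rat liver mitochondrial membrane prep, read 1.17 hours after compound addition. Single-point duplicate testing at 25 uM preceded concentration-response follow-up; activity was fitted relative to DMSO.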

[10] = tested on: bovine Angiotensin II Receptor Type 2 (AT2), gene 407157; test: NVS_GPCR_bAT2: NovaScreen (NVS) G Protein-Coupled Receptor Assay for bovine Angiotensin II Receptor Type 2 (AT2) (AID 2283240)
Summary of the method: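 Radioligand displacement on bovine cerebellar membranes, 1 hour incubation, filter-based scintillation counting; loss of signal vs DMSO. Duplicate single-point screen at 25 uM, then concentration-response to 50 uM maximum.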

CCOC(=O)[C@]1(c2ccccc2)Oc2ccccc2[C@@H]1N
outcome [1]: inactive
AC50 [2]: 17.2 µM (active)
outcome [3]: inactive
AC50 [4]: 10.2 µM (active)

Clc1ccccc1Cl
outcome [5]: inactive

CC(C)(C)OOC(=O)c1ccccc1
outcome [6]: inactive
outcome [4]: inactive

Nc1ccc(Cl)cc1N
AC50 [5]: 4.69 µM (active)

Cc1cccc(N)c1N
outcome [2]: inactive
outcome [5]: inactive

ClCCOCCCl
outcome [5]: inactive

CCCCCCCCOC(=O)c1ccc(C(=O)OCCCCCCCC)c(C(=O)OCCCCCCCC)c1
outcome [2]: inactive

Cc1ccc(N)c(N)c1
AC50 [5]: 42 µM (active)

CCCCCCCCCCCCCN1CC(C)OC(C)C1 (configuration not stated)
AC50 [7]: 20.8 µM (active)

CCCCCCCCn1sccc1=O
AC50 [8]: 26 µM (active)

CCNS(=O)(=O)C(F)(F)C(F)(F)C(F)(F)C(F)(F)C(F)(F)C(F)(F)C(F)(F)C(F)(F)F
outcome [1]: inactive

Cc1ccc([N+](=O)[O-])cc1
outcome [6]: inactive

CN(C)C(=O)Nc1ccc(Cl)cc1
outcome [2]: inactive

CN(C)[C@@H]1C(=O)C(C(N)=O)=C(O)[C@@]2(O)C(=O)C3=C(O)c4c(O)cccc4[C@@](C)(O)[C@H]3C[C@@H]12
AC50 [6]: 11.4 µM (active)
AC50 [7]: 2.73 µM (active)
outcome [4]: inactive
outcome [5]: inactive

c1ccc(NNc2ccccc2)cc1
AC50 [5]: 2.46 µM (active)

C=CCc1ccc2c(c1)OCO2
outcome [3]: inactive

Oc1ccc2ccc3cccc4ccc1c2c34
AC50 [7]: 25 µM (active)
AC50 [9]: 1.18 µM (active)

c1ccc2c(c1)-c1cccc3cccc-2c13
outcome [5]: inactive

CCCCOC(=O)c1ccccc1C(=O)OCc1ccccc1
outcome [3]: inactive

CCOc1cccc(C2(N3CCN(c4ccccc4)CC3)CCC(C)CC2)c1 (configuration not stated)
AC50 [9]: 13.7 µM (active)

O=C(N[C@H](c1ccccc1)[C@@H]1CN2CCC1CC2)c1c(Cl)ccc(C(F)(F)F)c1Cl
AC50 [9]: 50.6 µM (active)

COP(=S)(OC)SCN1C(=O)c2ccccc2C1=O
outcome [2]: inactive
AC50 [3]: 3.44 µM (active)
outcome [4]: inactive

CC(C)(C)OOC(C)(C)CCC(C)(C)OOC(C)(C)C
outcome [9]: inactive

CCN(CC)CCO
outcome [9]: inactive

CC(C)(O)c1cnn2c(-c3ccc(F)c(-c4c(F)cccc4C#N)c3)cnc2n1
outcome [8]: inactive
outcome [9]: inactive
outcome [4]: inactive

[Cl-].[Cl-].[Hg+2]
AC50 [9]: 3.19 µM (active)
AC50 [5]: 2.97 µM (active)

Nc1ccc([N+](=O)[O-])cc1
AC50 [9]: 16.7 µM (active)

COc1cc(C=O)cc2c1[C@H](COC(N)=O)[C@]1(OC(C)=O)ON2C[C@H]2[C@@H]1N2C(C)=O
outcome [1]: inactive

C1=Cc2cccc3cccc1c23
AC50 [5]: 15.7 µM (active)

Nc1ccc(N=Nc2ccccc2)cc1
AC50 [9]: 18.3 µM (active)
AC50 [4]: 25 µM (active)
AC50 [5]: 4.49 µM (active)

CN(C)c1ccccc1
outcome [6]: inactive

CC(O)CCO (configuration not stated)
outcome [6]: inactive

O=[N+]([O-])C(Br)(CO)CO
AC50 [8]: 21.3 µM (active)
AC50 [2]: 35.2 µM (active)
AC50 [4]: 35.6 µM (active)

O=P(OCCCl)(OCCCl)OCCCl
outcome [6]: inactive

Cc1cc(N=Nc2ccccc2C)ccc1N
AC50 [7]: 0.643 µM (active)
AC50 [4]: 25 µM (active)
AC50 [5]: 11.8 µM (active)

CN(C)c1ccc(C(=O)c2ccc(N(C)C)cc2)cc1
AC50 [6]: 13 µM (active)
AC50 [9]: 7.24 µM (active)
AC50 [4]: 7.63 µM (active)
AC50 [5]: 25.2 µM (active)

CCC[CH2][Sn]([Cl])([CH2]CCC)[CH2]CCC
AC50 [8]: 41 µM (active)
AC50 [10]: 18.2 µM (active)

CNC(=O)Oc1cccc2c1OC(C)(C)C2
AC50 [2]: 0.464 µM (active)

From PubChem BioAssay (EPA / NIEHS)
